Screens: PubChem BioAssay, National Center for Advancing Translational Sciences (NCATS)
TGFb SMAD3 inh = qHTS for Inhibitors of TGF-b | HepG2 CAGA-GFP TGF-b/SMAD3 reporter, GFP fluorescence, 18 h; TGF-beta stimulated, 500 pg/mL final | Potency, µM (top dose mostly 46.1 µM), hits mostly inhibitors | 1.2% of 410,000 active; note: nearly all actives have a fitted effect of over 65% in size
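HEPG2 CAGA-GFP, 1000 cells/well; 2 h settle, 37 C; cpd via pin tool; TGF-b 500 pg/mL final; 18 h, 37 C; GFP imaging ex488/em500-530; %Activity normalised to -TGF-b and +DMSO controls; CRC fit, curve class.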
DT40 TDP1 CPT = qHTS for Inhibitors of human tyrosyl-DNA phosphodiesterase 1 (TDP1): qHTS in cells in presence of CPT | chicken DT40 Tdp1-/-;hTDP1 cells + 20 nM CPT, ATP luminescence, 48 h | Potency, µM (titrated, usually from 46.2 µM), actives largely listed as inhibitors | 12% of 420,000 active | AID 686979, 2013; note: nearly all actives have a fitted effect of over 55% in size
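Chicken DT40 Tdp1-/- cells stably complemented with human TDP1 were seeded at 400 cells/well in medium containing 20 nM camptothecin, exposed to pin-transferred compounds, and grown at 37 °C for at least 48 hr. Viability was read as ATP luminescence.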
HepG2 viability = qHTS for Inhibitors of TGF-b: Cytotox Counterscreen | Potency, µM (series often up to 46.1 µM), actives largely listed as cytotoxic | AID 588856, 2011 | HepG2 CAGA-GFP viability, ATP luminescence, 18 h | 0.76% of 410,000 active
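CellTiter-Glo luminescence gave cytotoxicity after 18 hours at 37 degrees C. The cells were HepG2 CAGA-GFP in 1% FBS DMEM, stimulated with 500 pg/mL TGF-beta after compound addition. %Activity was normalised to no-cell wells (complete cell-killing) and DMSO (no toxicity), and curves were fitted and classified.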
DT40 TDP1 no CPT = qHTS for Inhibitors of human tyrosyl-DNA phosphodiesterase 1 (TDP1): qHTS in cells in absence of CPT. Potency, µM (titrated, usually from 46.2 µM), hits mostly inhibitors. DT40 Tdp1-/- hTDP1 cells, no CPT, ATP luminescence, 48 h. 15% of 420,000 active. AID 686978, 2013; note: nearly all actives have a fitted effect of over 55% in size
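Cells were dispensed at 400 per well, compounds added by pin tool, plates incubated ≥48 hr at 37 °C, then CellTiter-Glo added for 30 min at room temperature before luminescence reading. Line: DT40 Tdp1-/- complemented with hTDP1; camptothecin omitted.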
HT1080-NT tox = qHTS for induction of synthetic lethality in tumor cells producing 2HG: qHTS for the HT-1080-NT fibrosarcoma cell line. HT-1080-NT fibrosarcoma viability, CellTiter-Glo ATP luminescence, 48 h. Potency, µM (doses to about 46.1 µM), usual class: cytotoxic. 1.6% of 360,000 active;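 note: NT is the 2HG producing partner of a matched IDH1 knockdown line; nearly all actives have a fitted effect of over 55% in size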
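Toxicity toward the 2HG-producing NT line was scored as %Activity, normalised to DMSO and no-cell wells, from CellTiter-Glo luminescence after 48 hours' treatment.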
HT1080 IDH1KD tx = qHTS for induction of synthetic lethality in tumor cells producing 2HG: qHTS for the HT-1080-IDH1KD cell line | Potency, µM (doses to about 46.1 µM), actives largely listed as cytotoxic | 2% of 360,000 active | HT-1080 IDH1 knockdown viability, ATP luminescence, 48 h
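Viability of IDH1-knockdown HT-1080 fibrosarcoma cells was assessed by CellTiter-Glo after 48 h at 37 °C with titrated compound; concentration-effect curves were classified by fit quality and response size.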
A number is an active result; 0 = inactive; ? = inconclusive; - = no result given; [ ] = remark or other dose. Sampled rows, rich in hits. Any-hit rate of the full collection: about 17%. Calls come from the whole dose curve; as a rule, active = well fitted curve in the direction sought with a large enough effect; inconclusive = small, poorly fitted or top-dose-only effect, or another doubt; inactive = no such curve, though single readings can be large; an effect the other way counts as inactive or inconclusive.

SMILES	TGFb SMAD3 inh	DT40 TDP1 CPT	HepG2 viability	DT40 TDP1 no CPT	HT1080-NT tox	HT1080 IDH1KD tx
COc1ccccc1N1CCN(c2nc(CNC(=O)c3ccc(C)c(C)c3)nc3ccccc23)CC1	-	0	-	0	-	-
Cc1cccc2[nH]cc(/C=C3/C=Nc4ccccc43)c12	?	7.9µM	0	4µM	-	-
CC(=O)c1ccc(OCC(=O)Nc2cccc(S(=O)(=O)N3CCCC3)c2)cc1	0	8.2µM	0	9.2µM	16.4µM	0
COc1ccc(C(=O)C2CCCN(Cc3c(O)cccc3OC)C2)cc1OC (stereo unspecified)	0	?	0	7.3µM	0	?
CCCCN=c1scc(-c2ccc3c(c2)NC(=O)CO3)n1N=C1CCCC1	?	13µM	0	23µM	?	?
Cc1ccccc1CNC(=O)C(C)n1nc(C)n2c(cc3occc32)c1=O (stereo unspecified)	-	0	0	0	-	-
Cc1nc2c(C(F)(F)F)cccc2c2c1CCS2	0	0	0	0	0	0
O=C(NCCCN1CCCC1=O)c1cccc(S(=O)(=O)N2CCN(c3ccccc3)CC2)c1	0	0	0	0	0	0
COc1ccc2c(c1)c[n+](C)c1c3cc(OC)c(OC)cc3ccc21	-	1.2µM	-	1.2µM	9.2µM	10µM
S=C(Nc1cccc(Cl)c1)Nc1cccc2cnccc12	0	16.4µM	0	18.4µM	0	0
COC(=O)c1cccc(NC(=O)NC23CC4CC(CC(C4)C2)C3)c1	0	?	0	?	0	?
COc1ccc(NC(C)=O)cc1S(=O)(=O)Nc1ccc(OCc2ccccc2)cc1	0	16.4µM	0	14.6µM	0	0
CC(=O)Nc1cccc(OCCCOc2ccc([N+](=O)[O-])cc2)c1	0	13µM	0	3.7µM	0	0
COc1cc(OCc2ccccc2)c(OC)c(OCc2ccccc2)c1	0	21µM	0	?	0	0
FC(F)(F)c1ccccc1-c1cncnc1NCc1cccs1	-	0	-	0	-	-
O=C(O)c1cc2c(s1)-c1ccccc1CC2	0	0	0	0	0	0
COc1ccc(C[C@H]2CN3C(=NC[C@H]3Cc3ccccc3)N2CCNC(=O)CCC2CCCCC2)cc1	?	?	0	26µM	0	0
CC(C)(C)OC(=O)N[C@H](C(=O)OC(C)(C)C)c1ccc2ccccc2c1	0	8.2µM	0	0	0	0
CCOC(=O)c1c(C)[nH]c(CCC(=O)Nc2c(C)cccc2CC)c1C	0	?	0	16µM	-	-
Cc1csc(NC(=O)C(NC(=O)c2ccccc2F)C(C)C)n1 (stereo unspecified)	0	?	0	21µM	0	0
COc1ccc(C(=O)CCS(=O)(=O)c2ccc(C)cc2)cc1	?	2.6µM	7.1µM	2.3µM	0	?
CCOC(=O)C(=CNc1ccc(Cl)cn1)C(=O)OCC	0	0	0	?	0	0
Cn1cnc([N+](=O)[O-])c1Sc1ncccc1N	0	0	0	0	0	0
Cc1ccc(-c2nc3sccn3c2Nc2ccccc2C)cc1	?	?	0	23µM	-	-
CCOC(=O)C1=C(C)NC(C)=C(C(=O)OCC)C1C(=O)OCC(=O)N1c2ccccc2CC1C (stereo unspecified)	0	?	0	18µM	0	0
SMILES	TGFb SMAD3 inh	DT40 TDP1 CPT	HepG2 viability	DT40 TDP1 no CPT	HT1080-NT tox	HT1080 IDH1KD tx
CC(C)(C)c1cnnn1-c1ccc(/C=N/Nc2ccc([N+](=O)[O-])cc2)cc1	0	18µM	0	13µM	0	0
COC(=O)[C@@H]1CCCN1Cc1ccc2c(c1)CN(Cc1cccn1-c1ncccn1)CCO2	-	?	-	0	-	-
N#CC1(NC(=O)COC(=O)Cn2[nH]c(=O)c3ccccc3c2=O)CCCCC1	0	0	0	0	0	0
CN(C)c1ccc(C=c2c3ccccc3n3c2c2ccccc2[n+]3C)cc1	2.5µM	1.2µM	0	1.5µM	23µM	8.2µM
CC(=N)C1=C(O)CC(c2ccccc2)CC1=O (stereo unspecified)	0	0	0	0	0	0
CN1C(=O)/C(=C\C=C2/CCCN2C)N(C)C1=S	0	0	0	0	0	0
CC(C)Oc1ccc(CNC(=O)c2ccc(NC(=O)N3CC(C)Sc4ccccc43)cc2)cc1 (stereo unspecified)	0	21µM	0	0	-	-
CCOc1ccc(CCNC(=O)COC(=O)c2cccnc2SC)cc1OCC	?	0	0	0	0	0
CCN(CC(=O)Nc1ccc(NC(C)=O)cc1)C(=O)c1ccccc1SCc1c(C)noc1C	0	0	0	0	0	0
CCOc1ccccc1NC(=S)/C(=C(\[O-])c1ccc2c(c1)OCCO2)[n+]1ccc(CC)cc1	0	20.6µM	0	-	0	0
CCCCOC(=O)c1ccc(N=Nc2c(C)c(C#N)c(O)[nH]c2=O)cc1	0	?	0	23.1µM	0	0
COc1cc(CNC(=O)c2cc(-c3cc(OC)ccc3Cl)n[nH]2)cc(OC)c1	0	?	0	0	0	0
CC1(C(=O)NCc2ccc3c(c2)OCO3)CCN1C(=O)CC1CCCC1 (stereo unspecified)	0	?	0	?	0	0
Cc1ccc(CSc2nc3cccnc3n2Cc2ccc(C(=O)NCCc3cccs3)cc2)cc1	?	18µM	0	18µM	-	-
CC(C)n1nc(C(=O)Nc2nc3ccccc3[nH]2)c2ccccc2c1=O	0	?	0	15µM	0	0
CCOC(=O)N/N=C/c1ccc(N(CC)CC)cc1O	0	8.2µM	0	5.8µM	?	9.2µM
Cc1ccc(CNC(=O)c2ccc3nc(SCc4ccc(F)cc4)[nH]c3c2)cc1	?	15µM	0	13µM	-	-
CCCCCCC(=O)NC(Nc1ccc(S(N)(=O)=O)cc1)C(Cl)(Cl)Cl (stereo unspecified)	?	?	0	?	0	0
CN(C)c1ccc(-c2cc(NC=O)c3ncc(-c4ccc(F)c(Cl)c4)n3c2)cc1	0	?	0	?	?	?
CCOC(=O)C(=CNc1cc(C)nn1-c1ccc(Cl)cc1)C(=O)OCC	0	23µM	0	?	0	0
